Screening data deposited in PubChem BioAssay by several laboratories.
Compounds with a hit are over-represented: about 2.5% of the library has one in this group of screens.
SUMO Mot1 rescue = yeast Mot1-301 growth rescue at high temperature, primary screen, SUMOylation pathway inhibitor project, S. cerevisiae, ATP luminescence, 38.5C | growth rescue, % at 18.8 µM | AID 2716, 2010 | 320,000 compounds, 1% hits | S. cerevisiae Mot1-301 growth rescue; percent above DMSO median, 100 means doubled;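 active = every valid replicate shows activation above 250% relative to neutral control wells; inactive = the rest, any valid replicate at or below 250%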;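 note: OY570 slx delta 5 strain wells were the positive control but not used for scaling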
AI-2 QS modul = Vibrio harveyi AI-2 quorum sensing modulators, primary screen, JMH597 strain, luminescence/OD600 ratio; Vibrio harveyi JMH597 AI-2 luminescence/OD600 ratio, 9 h; active compounds read low; strain lacks LuxN and CqsS sensors; 0 = neutral-control median; activity change, % at 7.5 µM; 300,000 compounds, 0.4% hits; AID 2094, 2009; in the data active = activity change below about -75%, passing the limit was not always enough;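 note: luminescence divided by OD600 gain over 9 h not by final OD600 alone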
V-ATPase pHluor = regulators of yeast V-ATPase proton pumping, primary screen, pHLuorin cytosolic pH fluorescence; S. cerevisiae; response, % at 10 µM; 350,000 compounds, 0.37% hits; AID 504577, 2011; in the data active = response mostly above about 7.3%, no sharp cut-off; inactive = mostly below about 5.4%; note: actives read high
Efflux pump mplx = inhibitors of Candida efflux pumps in yeast, primary screen, S. cerevisiae, Nile Red, multiplex; S. cerevisiae Candida pump triplex; inhibition, % at 10 µM; 330,000 compounds, 0.44% hits; AID 485275, 2010;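 active = plate passing quality check with inhibition over a set limit, or well fluorescence over plate mean plus 4 SD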;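 note: Nile Red retained in pooled yeast measured as flow cytometry median fluorescence; 0% = buffer negative control and 100% = Enniatin B positive control; higher means more Nile Red kept so more efflux inhibition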
ATG4B inh = ATG4B protease inhibitors, primary screen, biochemical, fluorescence, uHTS. 340,000 compounds, 0.51% hits. Cysteine protease ATG4B (Homo sapiens), Q9Y4P1. ATG4B cleavage of LC3-PLA2, NBD-HPC fluorescence, 1 h. inhibition, % at 8.33 µM; in the data active = inhibition above about 40%
Target sequence (Q9Y4P1 whole entry, looked up): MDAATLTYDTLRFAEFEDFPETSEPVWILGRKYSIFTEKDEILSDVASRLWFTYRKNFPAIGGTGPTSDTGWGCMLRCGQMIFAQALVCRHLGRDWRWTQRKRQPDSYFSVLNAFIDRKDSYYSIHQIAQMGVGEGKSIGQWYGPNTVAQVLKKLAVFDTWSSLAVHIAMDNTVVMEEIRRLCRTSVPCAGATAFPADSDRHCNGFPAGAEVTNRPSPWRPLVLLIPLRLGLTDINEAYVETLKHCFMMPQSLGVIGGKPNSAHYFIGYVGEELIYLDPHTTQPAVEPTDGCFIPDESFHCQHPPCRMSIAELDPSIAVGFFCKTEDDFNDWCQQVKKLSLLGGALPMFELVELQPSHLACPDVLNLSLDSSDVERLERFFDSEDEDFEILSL
Yeast cmpd fluor = compound fluorescence in yeast efflux pump counter-screen | shares compounds with Efflux pump mplx | AID 588517 | S. cerevisiae AD/pABC3, flow cytometry | 1,700 compounds, 4% hits | fluorescence ratio to DMSO, % at 10 µM;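 active = fluorescence ratio to DMSO above its plate's cutoff, the plate mean ratio plus 5 SD, cut at about 210% in these data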;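 note: unstained yeast with no Nile Red so the signal is compound autofluorescence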
CaMdr1 efflux inh = inhibitors of Candida albicans Mdr1 efflux, confirmation, flow cytometry, singleplex, Cherry Pick1 set. shares compounds with Efflux pump mplx. S. cerevisiae AD/CaMDR1, Nile Red efflux. inhibition, % at 10 µM. 1,700 compounds, 1% hits; in the data active = inhibition above about 26%;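 note: 0% = DMSO vehicle and 100% = reference inhibitor; higher means more Nile Red retained so more efflux inhibition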
CaCdr2 efflux inh = inhibitors of Candida albicans Cdr2 efflux pump, confirmation, S. cerevisiae AD/CaCDR2, flow cytometry, cherry pick 1, singleplex; shares compounds with Efflux pump mplx; Nile Red retention; Nile Red retention ratio vs DMSO, % at 10 µM; 1,700 compounds, 4% hits; AID 588520, 2011; in the data active = Nile Red retention ratio vs DMSO above about 190%;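 note: higher ratio means more blocking of Cdr2 efflux of the dye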
Cdr1 pump inh = inhibitors of Candida albicans Cdr1 efflux pump, confirmation, S. cerevisiae AD/CaCDR1, flow cytometry, cherry pick 1, singleplex | AID 588522, 2011 | Nile Red efflux | 1,700 compounds, 1% hits | inhibition, % at 10 µM | shares compounds with Efflux pump mplx;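 active = inhibition above the screen-wide mean plus twice its standard deviation, cut at about 32% in these data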
The depositor's hits bear a star; . = no result shown.

SMILES | SUMO Mot1 rescue | AI-2 QS modul | V-ATPase pHluor | Efflux pump mplx | ATG4B inh | Yeast cmpd fluor | CaMdr1 efflux inh | CaCdr2 efflux inh | Cdr1 pump inh
CC(C)n1cc(/C=C/c2cc[n+](C)cc2)c2ccccc21 | . | 17 | -74 | . | -10 | 472* | 1 | 95 | 0
Cc1ccc(NC(=O)CCC(=O)c2ccccc2)cc1 | . | . | 0 | . | -1 | . | . | . | .
Clc1ccccc1CSc1nncn1NC/C=C/c1ccccc1 | 8 | -3 | 0 | 7.6* | 4 | 103 | 0 | 112 | 0
O=C1/C(=C/c2ccco2)Oc2c1ccc(O)c2CN1CCCCC1 | 4 | 30 | 1 | 3.1* | -4 | 105 | 0 | 101 | 0
Cc1cccc(C)c1OCc1cc(C(=O)N2CCNC(=O)C2)no1 | 6 | 2 | -2 | 0 | -2 | 96 | 0 | 107 | 0
NS(=O)(=O)c1ccc(CCNC(=O)c2cc(-c3ccccc3)nc3ccccc23)cc1 | -16 | -4 | -1 | 21* | -16 | 108 | 0 | 94 | 0
Cc1cc(N/N=C/c2ccccc2[N+](=O)[O-])nc(-n2nc(C)cc2C)n1 | -3 | 17 | -3 | 0.8* | 1 | 97 | -1 | 92 | 0
Cc1ccccc1NC(=O)Cc1nc(COC(=O)c2cc([N+](=O)[O-])ccc2N)cs1 | 11 | 3 | -1 | 0 | 0 | . | . | . | .
Cc1cc(C)cc(NC(=O)c2ccc(NC(=O)c3ccco3)cc2)c1 | 12 | 9 | 1 | 0 | -14 | 105 | 0 | 91 | 0
CN(C[C@@H](CC1CCCCC1)N(C[C@H](Cc1ccccc1)N(CCc1ccccc1)N=O)N=O)N=O | -8 | 21 | 0 | . | -2 | . | . | . | .
Cc1ccccc1OCc1nnc(SCC(=O)N2CCc3ccccc32)n1C | -11 | 4 | 2 | 0 | -7 | . | . | . | .
CC(C)CCOc1ccc(C(=O)N2CCN(c3ncccn3)CC2)cc1 | 7 | 0 | 0 | 3.5* | 1 | 106 | 0 | 102 | 0
O=C(CSc1nc2nc3c(cc2c(=O)n1-c1ccccc1)CCCC3)Nc1cccc2ccccc12 | -6 | 10 | -2 | 1.1* | 3 | 95 | 0 | 142 | 0
CCN(C(=O)CN1CCN(S(=O)(=O)c2cc(Cl)ccc2Cl)CC1)c1c(N)n(Cc2ccccc2)c(=O)[nH]c1=O | -6 | 11 | -3 | 0 | 0 | . | . | . | .
CCOC(=O)c1sc(NC(=O)c2ccco2)nc1C | -15 | 12 | 3 | 0 | 3 | . | . | . | .
O=C(CSc1ncccc1C(=O)O)NC12CC3CC(CC(C3)C1)C2 | -7 | 16 | 1 | 0.5* | -3 | 104 | 0 | 104 | 0
CCN(CC)C(=O)Cn1c(C)c(/C=C/c2cc[n+](C)cc2)c2ccccc21 | 2 | 10 | -1 | 0 | 3 | 365* | 0 | 121 | 0
CCOC(=O)c1cccc(NC(=O)c2ccc(NC(=O)c3ccco3)cc2)c1 | 24 | 7 | 2 | 0 | -4 | 88 | 0 | 95 | 0
O=c1c(-c2ccccc2)c[nH]n1-c1cccc([N+](=O)[O-])c1 | 27 | 46 | -1 | 1.0* | -1 | 99 | 0 | 104 | 0
CCC(=O)N1CCN(c2ccc(Cl)cc2NC(=O)c2ccc3c(c2)OCCO3)CC1 | -2 | 28 | 5 | 0.8* | -5 | 104 | 0 | 98 | 0
COc1ccc(CNCCC(c2ccc(F)cc2)c2ccc(OC)cc2)cc1 (configuration not stated) | -17 | 20 | 1 | 10* | 6 | 96 | 0 | 109 | 0
Cc1ccc(-c2cc(C(=O)Nc3ccc(S(=O)(=O)Nc4onc(C)c4C)cc3)c3ccccc3n2)cc1 | . | 29 | 4 | 0.6* | 15 | 114 | 0 | 94 | 0
CCn1cc(CCC(=O)NCc2ccccc2OC)c2ccccc21 | 7 | 18 | -1 | 0 | -7 | . | . | . | .
C=CCn1c(C)c(/C=C/c2cc[n+](C)cc2)c2ccccc21 | 8 | 0 | 1 | 1.4* | 0 | 684* | 3 | 133 | 2
Cc1ccc(CCNC(=O)CCCn2nc(C)c3c(C)n(-c4ccc(C)cc4)nc3c2=O)cc1 | -13 | 25 | 5 | -1 | 1 | 224 | 0 | 104 | 0
SMILES | SUMO Mot1 rescue | AI-2 QS modul | V-ATPase pHluor | Efflux pump mplx | ATG4B inh | Yeast cmpd fluor | CaMdr1 efflux inh | CaCdr2 efflux inh | Cdr1 pump inh
O=C(CN1C(=O)CC(c2ccco2)Sc2ccccc21)NCc1ccc2c(c1)OCO2 (configuration not stated) | -4 | 6 | 0 | 9.8* | -1 | 82 | 0 | 87 | 0
COc1cc2sc(-c3ccccc3OC)c(-c3ccc(OCCN4CCOCC4)cc3)c2cc1OC | . | . | 1 | 1 | -9 | 109 | 0 | 104 | 0
Cc1nn(-c2ccccc2)c(N)c1-c1ccccc1 | . | 13 | -6 | 0 | 1 | . | . | . | .
NC(=O)CSc1nc2cc(Cl)ccc2c(=O)n1C1CCCCC1 | 13 | 20 | 2 | 0 | 4 | . | . | . | .
Clc1nc(Nc2ccccc2)nc(Nc2ccccc2)n1 | -6 | -3 | -6 | 11* | -1 | 101 | 0 | 104 | 0
COc1ccc2c(c1)N(C)/C(=C/c1cccc[n+]1C)S2 | 69 | 9 | 0 | 1.1* | -2 | 196 | 2 | 106 | 1
CCOC(=O)C(NC(=O)c1cccc(Cl)c1)(Nc1nnc(C)s1)C(F)(F)F (configuration not stated) | -17 | 12 | -2 | 9.7* | -1 | 106 | 0 | 108 | 0
CCN(C(=O)COC(=O)CCc1ccc(OC)cc1)c1c(N)n(Cc2ccccc2)c(=O)[nH]c1=O | . | . | 2 | . | -5 | . | . | . | .
